# Biological target: T1, NKX2-4 (Homo sapiens, UniProt Q9H2Z4 175-261)
# T1 sequence: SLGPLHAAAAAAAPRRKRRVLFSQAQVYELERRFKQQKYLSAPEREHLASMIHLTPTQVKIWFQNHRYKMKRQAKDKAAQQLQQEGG
# Experiment: PBM; 200 nM protein, PBS
# Conditions: dsDNA, one strand shown
row,Sequence,binding signal
1,GCGCGACA,"10 upbm affinity estimate (log intensity, higher = more binding, comparable within an allelic series)"
2,CTCGAGTA,"12.1 upbm affinity estimate (log intensity, higher = more binding, comparable within an allelic series)"
3,CGGCTGTA,"9.77 upbm affinity estimate (log intensity, higher = more binding, comparable within an allelic series)"
4,CAAGCCAG,"9.56 upbm affinity estimate (log intensity, higher = more binding, comparable within an allelic series)"
5,GAACTGGC,"9.54 upbm affinity estimate (log intensity, higher = more binding, comparable within an allelic series)"
6,AGAGCACT,"11.9 upbm affinity estimate (log intensity, higher = more binding, comparable within an allelic series)"
7,GGCAGTCA,"9.98 upbm affinity estimate (log intensity, higher = more binding, comparable within an allelic series)"
8,GCTGTGCA,"9.61 upbm affinity estimate (log intensity, higher = more binding, comparable within an allelic series)"
9,GTCAAGGA,"11.6 upbm affinity estimate (log intensity, higher = more binding, comparable within an allelic series)"
10,CAAACCCG,"9.55 upbm affinity estimate (log intensity, higher = more binding, comparable within an allelic series)"
11,CAGTGACC,"9.8 upbm affinity estimate (log intensity, higher = more binding, comparable within an allelic series)"
12,AGCTGCGG,"9.33 upbm affinity estimate (log intensity, higher = more binding, comparable within an allelic series)"
13,CCCCGCCG,"9.54 upbm affinity estimate (log intensity, higher = more binding, comparable within an allelic series)"
14,AAAGCACT,"11.6 upbm affinity estimate (log intensity, higher = more binding, comparable within an allelic series)"
15,CATCGCGA,"9.73 upbm affinity estimate (log intensity, higher = more binding, comparable within an allelic series)"
16,CCGCCATA,"9.85 upbm affinity estimate (log intensity, higher = more binding, comparable within an allelic series)"
17,CCGCTACC,"9.66 upbm affinity estimate (log intensity, higher = more binding, comparable within an allelic series)"
18,ATCCCTCC,"9.86 upbm affinity estimate (log intensity, higher = more binding, comparable within an allelic series)"
19,AAAGTACT,"12.3 upbm affinity estimate (log intensity, higher = more binding, comparable within an allelic series)"
20,AACGCTGG,"9.67 upbm affinity estimate (log intensity, higher = more binding, comparable within an allelic series)"

row,Sequence,binding signal
1,CAACCGTC,"9.8 upbm affinity estimate (log intensity, higher = more binding, comparable within an allelic series)"
2,GACACCGC,"9.43 upbm affinity estimate (log intensity, higher = more binding, comparable within an allelic series)"
3,GAGTGCCA,"11.9 upbm affinity estimate (log intensity, higher = more binding, comparable within an allelic series)"
4,CCAGAGAC,"9.71 upbm affinity estimate (log intensity, higher = more binding, comparable within an allelic series)"
5,CGCCCTGA,"9.83 upbm affinity estimate (log intensity, higher = more binding, comparable within an allelic series)"
6,GCACGGGC,"9.58 upbm affinity estimate (log intensity, higher = more binding, comparable within an allelic series)"
7,AGCTCGCG,"9.62 upbm affinity estimate (log intensity, higher = more binding, comparable within an allelic series)"
8,CTCAAGAG,"12.3 upbm affinity estimate (log intensity, higher = more binding, comparable within an allelic series)"
9,CCGCGGTA,"9.75 upbm affinity estimate (log intensity, higher = more binding, comparable within an allelic series)"
10,ACATGCAG,"9.52 upbm affinity estimate (log intensity, higher = more binding, comparable within an allelic series)"
11,GCGGCGAC,"9.61 upbm affinity estimate (log intensity, higher = more binding, comparable within an allelic series)"
12,GCTATAGC,"9.84 upbm affinity estimate (log intensity, higher = more binding, comparable within an allelic series)"
13,CACGCACG,"9.72 upbm affinity estimate (log intensity, higher = more binding, comparable within an allelic series)"
14,GCACTCAA,"12.4 upbm affinity estimate (log intensity, higher = more binding, comparable within an allelic series)"
15,CTCTTGAA,"12.3 upbm affinity estimate (log intensity, higher = more binding, comparable within an allelic series)"
16,AAAGTAGC,"11.5 upbm affinity estimate (log intensity, higher = more binding, comparable within an allelic series)"
17,GCAAGTGC,"11.7 upbm affinity estimate (log intensity, higher = more binding, comparable within an allelic series)"
18,ATCACACC,"9.81 upbm affinity estimate (log intensity, higher = more binding, comparable within an allelic series)"
19,ACTCATAG,"11.6 upbm affinity estimate (log intensity, higher = more binding, comparable within an allelic series)"
20,CGGTCGTA,"9.66 upbm affinity estimate (log intensity, higher = more binding, comparable within an allelic series)"

# — PMC11006913
